In PubChem BioAssay one finds z-score and composite z-score data, which are given here for seven compounds.

Active and inactive are the calls of the source. Unless noted, no rule for the calls is given here.

Assay [1] can be described thus: A549 cell viability effects, profiling panel, calcein-AM fluorescence, 48 h, basal (AID 1162). Also: test concentration not given here. The settings on record: higher = more signal.
The nature of assay [2]: adipocyte viability effects, profiling panel, cell-based, 3T3-L1 adipocytes, calcein-AM fluorescence, 48 h, basal (AID 1163). Also: test concentration not given here. The conditions noted are these: 3T3-L1 adipocytes viability, higher = more signal.
Assay [3] is described as follows: HepG2 cell viability effects, profiling panel, calcein-AM fluorescence, 48 h, basal (AID 1164). Also: test concentration not given here. The settings on record: higher = more signal.
Assay [4] in a line: MM1S cell viability effects, profiling panel, calcein-AM fluorescence, 48 h, basal (AID 1165).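 Also: viability of MM1S multiple myeloma cells under basal unstimulated conditions; test concentration not given here.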 The settings on record: higher = more signal.
Assay [5] can be described thus: basal RPMI8226 viability, no added stimulus, profiling panel, cell-based, calcein-AM fluorescence, 48 h, PK04 Diversity Set (AID 1166).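 Also: cells grown under basal conditions without added stimulus; test concentration not given here.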 The settings on record: RPMI8226 myeloma viability, higher = more signal.
Assay [6] is described as follows: basal HepG2 mitochondrial membrane potential changes, profiling panel, cell-based, JC-1 fluorescence, 24 h, 100 nL compound (AID 1167). Also: test concentration not given here. The settings on record: higher = more signal.
The nature of assay [7]: basal 3T3-L1 adipocyte mitochondrial potential changes, profiling panel, cell-based, JC-1 fluorescence, 3T3-L1 adipocytes, 24 h, 100 nL compound (AID 1168). Also: test concentration not given here. The settings on record: JC-1 mitochondrial fluorescence, higher = more signal, called active from +8 up or from −8 down.
Assay [8] is described as follows: basal RPMI8226 mitochondrial membrane potential changes, profiling panel, cell-based, JC-1 fluorescence, 24 h, 100 nL compound (AID 1169). Also: test concentration not given here. The settings on record: RPMI8226 myeloma, JC-1 mitochondrial potential fluorescence, higher = more signal.
The nature of assay [9]: basal MM1S mitochondrial membrane potential changes, profiling panel, cell-based, JC-1 fluorescence, 24 h, 100 nL compound (AID 1170). Also: test concentration not given here. The settings on record: higher = more signal.
The nature of assay [10]: A549 lung cancer cell viability effects, profiling panel, resazurin fluorescence, 24 h, PK04 Diversity Set (AID 1171). Also: test concentration not given here. The conditions noted are these: higher = more signal, called active from +8 up or from −8 down. Background: Resazurin is reduced to fluorescent resorufin, in cell work by metabolically active cells.
A short description of assay [11]: HepG2 liver cancer cell viability effects, profiling panel, resazurin fluorescence, 24 h, PK04 Diversity Set (AID 1172). Also: test concentration not given here. The conditions noted are these: higher = more signal.
The nature of assay [12]: basal S. cerevisiae growth modulation, no modifier, primary screen, OD600, strain BY4716, 24 h, basal condition (AID 1173). The conditions noted are these: OD600, 24 h, higher = more signal, called active from +8 up or from −8 down.
Assay [13] in a line: MM1S myeloma cell viability, profiling panel, resazurin fluorescence, basal, 24 h, PK04 Diversity Set (AID 1174). Also: test concentration not given here. The conditions noted are these: higher = more signal, called active from +8 up or from −8 down.
The target in assay [14] is Dihydroorotate dehydrogenase (quinone), mitochondrial (Plasmodium falciparum (isolate 3D7)) (UniProt Q08210). As to the kind of experiment: PfDHODH enzyme inhibitors, primary screen, biochemical, C-terminal His tag, absorbance 600 nm (AID 1175).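 Also: recombinant parasite enzyme with a five histidine tag at its C terminus; test concentration not given here.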 The conditions noted are these: DCIP absorbance 600 nm, higher = more signal, called active from +8 up or from −8 down.
The nature of assay [15]: P. aeruginosa biofilm formation inhibitors, primary screen, strain PAO1, LB-PBS medium, absorbance 600 nm (AID 1176). Also: test concentration not given here. The settings on record: P. aeruginosa PAO1 growth/biofilm, A600, 12 h; higher = more signal.
Assay [16] in a line: S. cerevisiae RM11-1a growth modifiers, primary screen, strain RM11-1a, OD600, basal, 24 h (AID 1177).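 Also: cultures grown under basal conditions with no added stressor; test concentration not given here.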 The conditions noted are these: OD600, 24 h, higher = more signal, called active from +8 up or from −8 down.
Assay [17] in a line: E. coli acrAB mutant growth effects, primary screen, E. coli filamentation inducers, strain DRC39, OD650, 24 h (AID 1178).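 Also: growth measured as culture turbidity by optical density at 650 nm; test concentration not given here.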 The conditions noted are these: higher = more signal, called active from +8 up or from −8 down.
Assay [18] is described as follows: E. coli acrAB mutant growth effects, primary screen, E. coli filamentation inducers, strain DRC39, OD650, 48 h (AID 1179).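 Also: screen aims at cell division blockers that make cells filament.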 The settings on record: E. coli DRC39 delta-acrAB growth, higher = more signal, called active from +8 up or from −8 down.
Assay [19] in a line: RPMI8226 myeloma cell viability, profiling panel, resazurin fluorescence, basal, 24 h, PK04 Diversity Set (AID 1180).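 Also: RPMI8826 multiple myeloma cell line at 5000 cells per well; test concentration not given here.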 The settings on record: higher = more signal.
Assay [20] deals with E3 ubiquitin-protein ligase XIAP (Homo sapiens) (UniProt P98170). As to the kind of experiment: XIAP binders, primary screen, biophysical, small-molecule microarray, fluorescence 635 nm (AID 1181).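 Also: score merges 667 nm emission and signal to noise over triplicate slides.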 The settings on record: small-molecule microarray binding, higher = more signal.
E3 ubiquitin-protein ligase XIAP (Homo sapiens), sequence (P98170 whole entry, looked up): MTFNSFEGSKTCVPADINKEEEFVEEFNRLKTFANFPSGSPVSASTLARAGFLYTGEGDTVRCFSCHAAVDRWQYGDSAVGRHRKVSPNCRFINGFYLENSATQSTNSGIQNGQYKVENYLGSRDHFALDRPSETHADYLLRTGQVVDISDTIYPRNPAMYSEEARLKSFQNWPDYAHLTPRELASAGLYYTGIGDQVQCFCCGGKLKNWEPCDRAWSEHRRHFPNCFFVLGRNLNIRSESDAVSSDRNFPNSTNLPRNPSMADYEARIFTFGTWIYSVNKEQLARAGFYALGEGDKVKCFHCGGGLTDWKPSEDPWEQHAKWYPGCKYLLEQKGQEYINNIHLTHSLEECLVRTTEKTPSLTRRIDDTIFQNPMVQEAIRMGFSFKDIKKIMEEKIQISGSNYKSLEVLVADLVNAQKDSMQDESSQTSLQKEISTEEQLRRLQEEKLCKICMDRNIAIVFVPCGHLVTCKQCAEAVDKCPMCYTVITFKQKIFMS

Dihydroorotate dehydrogenase (quinone), mitochondrial (Plasmodium falciparum (isolate 3D7)), sequence (Q08210 whole entry, looked up): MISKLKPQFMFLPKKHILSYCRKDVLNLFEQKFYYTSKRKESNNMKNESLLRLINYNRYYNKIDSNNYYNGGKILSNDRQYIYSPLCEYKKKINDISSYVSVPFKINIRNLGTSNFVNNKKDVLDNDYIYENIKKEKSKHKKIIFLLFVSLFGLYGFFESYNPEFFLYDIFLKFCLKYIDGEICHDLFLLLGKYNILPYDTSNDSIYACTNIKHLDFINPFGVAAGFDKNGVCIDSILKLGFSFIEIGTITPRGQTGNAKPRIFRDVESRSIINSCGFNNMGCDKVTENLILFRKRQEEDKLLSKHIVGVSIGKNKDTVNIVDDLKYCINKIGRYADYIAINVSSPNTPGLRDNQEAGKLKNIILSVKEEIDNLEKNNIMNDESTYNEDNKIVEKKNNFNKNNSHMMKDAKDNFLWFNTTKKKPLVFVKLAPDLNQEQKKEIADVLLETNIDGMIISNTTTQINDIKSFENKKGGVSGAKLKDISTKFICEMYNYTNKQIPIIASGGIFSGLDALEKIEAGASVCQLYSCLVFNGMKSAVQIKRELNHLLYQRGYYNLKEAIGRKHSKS

For `COCCOC(=O)N1C(=O)[C@@]2(c3cc(C#CC4(O)CCCCCC4)ccc31)[C@H](C(N)=O)[C@H]1C(=O)O[C@H](c3ccccc3)[C@H](c3ccccc3)N1[C@@H]2c1ccccc1OCCO`, the z-score in [1] is -1.86; in [2], 0.73; in [3], -4.88; in [4], -3.42; in [5], -4.59; in assay [6], -2.32. The z-score in [7] is 1.57 (inactive); in assay [8], -1.17; in [9], -1.7; in assay [10], -2.63 (inactive); in assay [11], -1.85; in assay [12] it was 0.707 (inactive). The z-score was -7.01 (inactive) in assay [13]; 1.68 (inactive) in assay [15]; 2.26 (inactive) in assay [16]; -0.735 (inactive) in [17]; -0.719 (inactive) in [18]; -6.48 in assay [19]. Also, the composite z-score in assay [14] is 1.34 (inactive); in assay [20], -0.229.

On to `C=CCC(OC(C)=O)[C@@H]1[C@@H](N(Cc2cc3ccccc3o2)C(=O)c2ccc(C)cc2)c2cc(OCCCO)ccc2N1C(=O)Cc1ccc2ccccc2c1` (stereo not given in full), for which the z-score in assay [1] is 2.34; in assay [2] it was 0.133; in assay [3], 1.18; in [4], -0.623; in assay [5], -0.802; in assay [6], 3.42. In addition, the z-score in assay [7] was -0.577 (inactive); in assay [8], 0.0031; in assay [9] it was 0.718; in [10], 1.65 (inactive); in [11] it was 0.85; in [12], 0.0206 (inactive). In addition, the z-score in assay [13] is -0.589 (inactive); in assay [15], -0.501 (inactive); in [16], 0.554 (inactive); in [17], 0.964 (inactive); in assay [18], 1.08 (inactive); in assay [19] it was 0.305. The composite z-score in assay [14] is 0.507 (inactive); in [20], 0.162.

Regarding `CC(C)c1ccc(NN2C(C(O)c3ccco3)C=CC3C(=O)N(c4ccccc4)C(=O)C32)cc1` (stereo not given), the z-score in [1] was 0.983; in assay [2] it was -1.49; in [3], 0.842; in [4], -0.155; in [5] it was -0.166; in assay [6] it was -1.14. Also, the z-score is -0.473 (inactive) in assay [7]; 0.473 in [8]; -0.921 in assay [9]; -0.635 (inactive) in [10]; -0.517 in assay [11]; -2.51 (inactive) in assay [12]. Also, the z-score is -1.23 (inactive) in assay [13]; 1.07 (inactive) in assay [15]; 0.921 (inactive) in [16]; -0.609 (inactive) in assay [17]; 0.245 (inactive) in assay [18]; -0.695 in assay [19]. For the same compound, the composite z-score in assay [14] is 0.325 (inactive); in assay [20], -0.0026.

On to `Cc1ccc(S[C@]2(C(=O)NCC(F)(F)F)CC(=O)N(Cc3ccccc3)[C@@H]2c2ccc(CO)cc2)cc1`, for which the z-score in assay [1] is 0.149; in assay [2], 0.787; in assay [3] it was -0.479; in [4], 0.0646; in [5], -1.28; in assay [6], 0.0177. Also, the z-score was -0.291 (inactive) in assay [7]; 0.871 in [8]; -0.686 in [9]; 0.42 (inactive) in assay [10]; -0.991 in assay [11]; -0.185 (inactive) in assay [12]. Moreover, the z-score in assay [13] was 0.546 (inactive); in [15], -0.131 (inactive); in assay [16] it was -0.629 (inactive); in assay [17], 0.163 (inactive); in [18] it was -0.0965 (inactive); in assay [19], 0.342. Further, the composite z-score in assay [14] is -0.309 (inactive); in assay [20] it was 0.4.

`O=C1O[C@@H](c2ccccc2)[C@@H](c2ccccc2)N2[C@@H](c3ccc(O)cc3)[C@]3(C(=O)Nc4ccc(C#CCCO)cc43)[C@@H](C(=O)NC[C@H](O)c3ccccc3)[C@H]12`: the z-score in [1] was 0.479; in [2] it was 0.269; in [3], 0.333; in [4] it was -0.121; in assay [5], 0.671; in [6] it was -1.93. The z-score in assay [7] is -1.16 (inactive); in [8] it was 0.198; in assay [9] it was -0.667; in assay [10], 0.588 (inactive); in [11], 1.29; in [12], -0.169 (inactive). The z-score in assay [13] is 0.214 (inactive); in [15], -0.192 (inactive); in [16], 0.376 (inactive); in [17], 0.6 (inactive); in assay [18] it was 0.242 (inactive); in assay [19], 1.33. In addition, the composite z-score in assay [14] is 0.129 (inactive); in [20], 0.363.

Turning to `CCOC(=O)C[C@H]1[C@H](OC(=O)c2ccc(C(=O)c3ccccc3)cc2)[C@@H](NC(=O)c2ccc3ccccc3c2)c2cc(OCCCO)ccc2N1C(=O)c1ccccc1`, the z-score in [1] was -0.0566; in assay [2], 0.202; in assay [3], -0.458; in assay [4] it was 0.0736; in assay [5], -0.602; in assay [6], -0.245. For the same compound, the z-score in [7] was -1.1 (inactive); in [8] it was 0.314; in assay [9], 0.184; in assay [10] it was -0.412 (inactive); in [11], -0.55; in [12], -0.592 (inactive). Moreover, the z-score in [13] is -0.377 (inactive); in [15], 0.055 (inactive); in assay [16] it was -0.617 (inactive); in assay [17], 0.347 (inactive); in assay [18] it was 0.212 (inactive); in assay [19], -0.539. For the same compound, the composite z-score in assay [14] is -0.46 (inactive); in assay [20] it was -0.0367.

With `CC(=O)n1cc(C(O)C2C=CC3C(=O)N(c4ccccc4)C(=O)C3N2Nc2ccccc2)c2ccccc21` (stereo not given), the z-score is -0.8 in [1]; 0.174 in [2]; 0.374 in assay [3]; -1.06 in assay [4]; -1.19 in assay [5]; -2.16 in assay [6]. For the same compound, the z-score was -0.349 (inactive) in assay [7]; -0.502 in [8]; -0.969 in assay [9]; -1.05 (inactive) in [10]; -1.51 in assay [11]; -3.18 (inactive) in [12]. In addition, the z-score was -2.12 (inactive) in assay [13]; 0.807 (inactive) in [15]; 0.127 (inactive) in [16]; -0.0484 (inactive) in assay [17]; -0.602 (inactive) in assay [18]; -1.76 in assay [19]. The composite z-score in assay [14] was 0.342 (inactive); in assay [20], 0.0297.
